# From PubChem BioAssay
# Sampled rows, rich in hits. Any-hit rate of the full collection: about 3.2%.
# PNC inhibitor: perinucleolar compartment assembly inhibition | PC3M PTB-GFP, PNC prevalence imaging, 16 h; active compounds read low | activity change (PNC), negative = inhibition, % at 10 µM | 140,000 compounds, 3.1% hits | AID 2417;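 active means readout at or below -70, meaning at least 70% loss of cells showing the perinucleolar compartment, a nuclear body marking cancer cells; inconclusive means readout between -30 and a set limit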;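 further: plate controls were DMSO wells for no effect and camptothecin positive control wells for full effect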
#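 Compounds are pinned in duplicate onto adhered PC3M cells stably expressing GFP-tagged PTB and incubated 16 h at 37 C. Cells are then fixed, nuclei stained with Hoechst, and PNC-positive cells counted.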
# ALOX15B inhib: 15-hLO-2 (ALOX15B) enzyme inhibition; Potency, µM (top dose mostly 57.1 µM), without a hit: at the top dose activity change, negative = inhibition, most hits filed as inhibitors; purified 15hLO-2, xylenol orange hydroperoxide absorbance; O15296; 110,000 compounds, 0.56% hits; AID 881; further: potency means the concentration at half of the fitted maximal effect; nearly all actives have a fitted effect of over 60% in size
# Target sequence (O15296 whole entry, looked up): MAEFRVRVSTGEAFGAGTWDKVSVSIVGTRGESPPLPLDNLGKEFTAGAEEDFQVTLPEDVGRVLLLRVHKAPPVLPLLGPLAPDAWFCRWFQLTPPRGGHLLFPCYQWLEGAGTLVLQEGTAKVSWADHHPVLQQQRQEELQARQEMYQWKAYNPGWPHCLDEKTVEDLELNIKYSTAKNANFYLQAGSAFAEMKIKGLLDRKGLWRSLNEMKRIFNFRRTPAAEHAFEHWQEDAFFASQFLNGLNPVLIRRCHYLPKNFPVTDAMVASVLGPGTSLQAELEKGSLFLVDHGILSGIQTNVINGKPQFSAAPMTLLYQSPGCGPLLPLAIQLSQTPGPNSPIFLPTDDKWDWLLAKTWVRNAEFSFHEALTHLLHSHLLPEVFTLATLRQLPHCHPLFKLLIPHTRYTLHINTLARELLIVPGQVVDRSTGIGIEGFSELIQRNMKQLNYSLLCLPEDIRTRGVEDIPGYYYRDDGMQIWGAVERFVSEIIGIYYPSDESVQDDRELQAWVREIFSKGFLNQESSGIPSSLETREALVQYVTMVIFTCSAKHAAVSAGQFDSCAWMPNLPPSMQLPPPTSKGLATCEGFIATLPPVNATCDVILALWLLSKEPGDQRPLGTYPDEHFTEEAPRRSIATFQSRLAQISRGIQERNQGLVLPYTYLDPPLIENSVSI
#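 Read-out: hydroperoxide product oxidises ferrous iron, measured as xylenol orange complex via the 573-to-405 nm absorbance ratio after 30 min. Reaction: 50 nM enzyme, 15 min compound preincubation, 45 uM arachidonic acid, 90 min RT, Hepes pH 7.5 with Triton X-100.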
# 12-hLO inh: 12-hLO (ALOX12) enzyme inhibition; Potency, µM (series often up to 57.1 µM), inactives show top-dose activity change, negative = inhibition, actives largely listed as inhibitors; purified 12-hLO, xylenol orange hydroperoxide absorbance; P18054; AID 1452; 150,000 compounds, 0.12% hits; further: potency means the concentration at half of the fitted maximal effect; nearly all actives have a fitted effect of over 55% in size
#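 Hydroperoxide formation by human 12-lipoxygenase from 40 uM arachidonic acid was followed colorimetrically via ferric-xylenol orange complex, using the 573/405 nm absorbance ratio. Enzyme concentration was 150 nM, with 30 min reaction at room temperature.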
# Starred values were filed as active, the others as inactive; ? = inconclusive; · = no result shown; [ ] = remark or other dose. Unless noted, the call rests on the fitted dose curve; in most records, active means well fitted curve in the direction sought with a large enough effect; inconclusive means small, poorly fitted or top-dose-only effect, or another doubt; inactive means no such curve, though single readings can be large; an effect the other way counts as inactive or inconclusive. Unless noted, on the % scale 0 is the no-effect control and ±100 the full control effect.
SMILES,PNC inhibitor,ALOX15B inhib,12-hLO inh
COc1ccc(OC)c(/C=N/NC(=O)c2cc3c(OC)c(OC)ccc3[nH]2)c1,-112*,·,-2%
COCCN(C(=O)CNC(=O)c1ccco1)C(C(=O)NC1CCCC1)c1cccs1 (stereo unspecified),-100*,·,1%
CCOc1ccc(C)cc1S(=O)(=O)N1CCCCC1,48,1%,0%
Cn1c(SCC#N)nnc1-c1ccc2c(c1)OCO2,-119*,·,3%
Oc1ccc(NCc2ccccc2OCc2ccccc2F)cc1,15,13µM*,?
CCCn1c(=O)c2[nH]c(-c3ccccc3)nc2n(CCC)c1=O,·,10%,-1%
O=C(NC1CCCCC1)Sc1ccc(Cl)cc1,24,-15%,-9%
CCOC(=O)/C(=C\c1cccnc1)C(=O)c1cc(C(C)=O)c(Nc2ccccc2)s1,-111*,-16%,-14%
COc1ccc(C(=O)/C=C/N(C)C)cc1OC,-4,0%,2%
O=C(CCc1ccc(S(=O)(=O)N2CCOCC2)cc1)N/N=C/c1cccc(O)c1,-12,·,-1%
CCc1ccc2c(c1)N(C[C@H](C)CN(C)C)c1ccccc1S2,·,4%[11.4 µM],3%[11.4 µM]
O=C(CCN1C(=O)C2C3CC(C(Br)C3Br)C2C1=O)OCC(=O)c1ccccc1 (stereo unspecified),?,·,-3%
C[C@@H]1Cc2ccccc2N1NC(=O)c1ccc(Cl)c(S(N)=O)c1 (stereo partly specified),·,-6%[25.6 µM],-2%[25.6 µM]
NC[C@H]1O[C@@H](n2cnc3c(=O)[nH]c(N)nc32)[C@@H](O)[C@@H]1O,·,-4%[11.4 µM],-8%[11.4 µM]
CC1=CC(C)(C)N(S(=O)(=O)c2ccc(C)cc2)c2cc(C)ccc21,-95*,0%,-6%
NC(=O)N/N=C\c1cc(Br)ccc1O,7,·,1%
O=C(Nc1cccc(F)c1)c1ccccc1-c1ccccc1,-103*,·,-1%
Cc1ccccc1-n1c(SCc2c(C)noc2C)nnc1-c1ccncc1,-83*,2%,3%
Cc1cccc(C(=O)NNC(=O)CN2C(=O)c3ccccc3C2=O)c1,-21,·,0%
O=C(c1ccc(Cn2cc(Cl)cn2)o1)N1CCN(Cc2ccc3c(c2)OCO3)CC1,-107*,5%,-22%
COc1ccc2cc(/C=N/NC(=O)c3ccc(CN(c4ccc(C)c(C)c4)S(C)(=O)=O)cc3)c(Cl)nc2c1,18,·,1%
CCOc1ccccc1NC(=O)COC(=O)CN(C)S(=O)(=O)c1ccc(C)cc1,0,·,5%
Cc1noc(C)c1C(=O)N1CCC[C@@]2(CCN(C(c3ccccc3)c3ccccc3)C2)C1,·,7%,-7%
N#C/C(=C\c1ccc(O)c(O)c1)C(=O)NCCc1ccccc1,·,-24%,?
O=C(NNC(=O)C(c1ccccc1)c1ccccc1)c1cccs1,-18,2%[11.4 µM],0%
SMILES,PNC inhibitor,ALOX15B inhib,12-hLO inh
O=C(O)[C@H](/C=C\c1ccccc1)c1ccccc1,·,-6%[11.4 µM],-3%[11.4 µM]
COc1ccc(NS(=O)(=O)c2cc(OC)ccc2NC(=O)c2cc(C)oc2C)cc1,-100*,-16%,?
COC(=O)C1C/C(=N\NS(=O)(=O)c2ccc(C)cc2)c2sccc2C1 (stereo unspecified),?,·,-6%
Cc1ccc(Cn2c(SCCN3CCOCC3)nc3c2c(=O)n(C)c(=O)n3C)cc1,-81*,12%,-4%
S=C([S-])NCCNC(=S)[S-].[Zn+2],·,?,-21%
Cn1c(=O)c2[nH]c(Nc3ccccc3)nc2n(C)c1=O,-100*,·,1%
COc1ccc(N2COC3c4cccc5cccc(c45)C32)cc1 (stereo unspecified),11,·,-10%
C/C(=N\Nc1nc(-c2ccccc2)cs1)c1cccs1,18,·,-4%
C[C@H](CCC(=O)O)[C@H]1CC[C@@H]2[C@@H]3CC[C@H]4C[C@@H](O)CC[C@@]4(C)[C@@H]3C[C@H](O)[C@@]21C,·,-5%[11.4 µM],13%[11.4 µM]
CCOc1ccc(NC(=O)c2ccccc2O)cc1,-104*,·,7%
CC(C)(C)c1ccc(C(=O)Nc2ccc(C=C(C#N)C#N)cc2)cc1,-134*,·,-5%
O=C(NC(=S)N1CCCCC1)C12CC3CC(CC(C3)C1)C2,-24,?,-21%
Cc1cc2oc3c(c(=O)c2cc1C)C(c1ccc(C(C)C)cc1)N(CCCN1CCOCC1)C3=O (stereo unspecified),17,·,5%
CCC(C)NCC(=O)Nc1sc2c(c1C(N)=O)CCC2 (stereo unspecified),22,5%,4%
COc1ccc(NC(=O)c2ccco2)cc1NC(=O)c1cccs1,17,5%,7%
COC(=O)[C@@]1(Cc2ccc(F)cc2)[C@H]2c3cc(C(=O)N(C)C)n(CCCNc4ccc(C(F)(F)F)cc4Cl)c3C[C@H]2CN1C(=O)c1ccccc1,·,26%,-7%
CN1CCc2cc(O)c(O)cc2[C@H](c2ccccc2)C1,·,?,-6%
N#Cc1cccc(NC(=O)N2CCC3(CC2)CCN(C(=O)c2ccco2)CC3)c1,·,7%,-3%
COC(=O)C1CCN(Cc2ccc(C)cc2)CC1,2,3%,-2%
CC(C)(Oc1ccc(Cl)cc1)C(=O)O,·,11%,-2%
COC(=O)CN1C(=S)N(Cc2ccccc2)C(=O)C1CC(=O)Nc1ccc(Br)cc1 (stereo unspecified),67,11%,-14%
COCCNC(=O)CSCc1nc(-c2ccc(SC)cc2)oc1C,-89*,·,5%
Cc1nc2c(cnn2-c2ccccc2Cl)c(=O)n1-c1ccc(C(C)C)cc1,30,-5%,1%
C[Si](C)(C/C=C/CC[C@H](O)C1=CCCCC1=O)c1ccccc1,·,·,0%
O=C(C1Cc2ccccc2CN1S(=O)(=O)c1ccc(F)cc1)N1CCCCC1 (stereo unspecified),48,-2%,-4%
SMILES,PNC inhibitor,ALOX15B inhib,12-hLO inh
CCOc1ccc(N(CC(=O)Nc2ccc(C)c(C)c2)S(=O)(=O)c2c(C)noc2C)cc1,?,·,-7%
CCOc1ccc(N(CC(=O)Nc2ccccc2C)S(=O)(=O)c2c(C)noc2C)cc1,-88*,-6%,-4%
O=C(c1ccc(C(=O)N2CCCc3ccccc32)nc1)N1CCCc2ccccc21,-100*,4%,-3%
O=C(CCc1ccc(S(=O)(=O)N2CCOCC2)cc1)N/N=C/c1ccc(O)c(O)c1O,-111*,·,-5%
COc1ccc(NC(=O)N2CC[C@@]3(CCCN(C(=O)c4ccncc4)C3)C2)cc1,·,1%,2%
C=CCn1c(COc2ccc(Cl)cc2)nnc1SCC(=O)Nc1ccc(S(N)(=O)=O)cc1,-114*,·,-20%
